# Experimental data published in PubChem BioAssay (NCATS).
# Several values for one entry are separate records, joined by “and”; a condition that tells them apart may be missing. Equal entries are not always repeated. Activity calls are given as the source filed them. The rule behind the calls is not given here.
# Columns and labels:
# [1] = biological target: Nuclear receptor subfamily 1 group I member 2 (Rattus norvegicus) (UniProt Q9R1A7); experiment: qHTS assay for small molecule activators of the rat pregnane X receptor (rPXR) signaling pathway (AID 651751); conditions: rPXR reporter cells, luciferase (One-Glo), 24 h
# [2] = qHTS assay for small molecule activators of the human pregnane X receptor (PXR) signaling pathway (AID 720659); conditions: DPX-2 HepG2 CYP3A4-luciferase, 24 h; series mostly up to 92.3 µM
# Note: 0% is about no effect.
# Sequence of Nuclear receptor subfamily 1 group I member 2 (Rattus norvegicus) (Q9R1A7 whole entry, looked up): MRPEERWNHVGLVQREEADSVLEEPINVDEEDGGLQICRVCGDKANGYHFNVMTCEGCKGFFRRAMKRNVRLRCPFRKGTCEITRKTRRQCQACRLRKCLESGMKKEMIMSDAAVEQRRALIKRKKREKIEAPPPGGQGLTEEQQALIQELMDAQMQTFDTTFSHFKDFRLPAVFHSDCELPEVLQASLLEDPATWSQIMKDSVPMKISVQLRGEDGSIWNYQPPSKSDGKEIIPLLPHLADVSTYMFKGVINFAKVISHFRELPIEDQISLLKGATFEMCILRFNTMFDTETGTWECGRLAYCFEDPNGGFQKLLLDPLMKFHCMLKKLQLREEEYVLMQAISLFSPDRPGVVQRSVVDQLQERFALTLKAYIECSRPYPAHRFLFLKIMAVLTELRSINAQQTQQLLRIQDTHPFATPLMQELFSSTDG
SMILES,max response [1],outcome [2]
CCCCOC(=O)CC(CC(=O)OCCCC)(OC(C)=O)C(=O)OCCCC,12% (inactive),
O=C(O)c1ccc(S(=O)(=O)N(Cl)Cl)cc1,3.23% (inactive),inactive
CCCCCCCCCCCCCCCCO,0.781% (inactive),inactive
CCCN(CCC)S(=O)(=O)c1ccc(C(=O)O)cc1,7.36% (inactive) and 2.17% (inactive),inactive
Oc1c(Cl)cc(Cl)c(Cl)c1Cc1c(O)c(Cl)cc(Cl)c1Cl,,inactive
NC(=O)c1ccccc1O,-4.39% (inactive),inactive
CCOc1ccc(NC(C)=O)cc1,2.72% (inactive) and -0.111% (inactive),inactive
Oc1ccc(Cl)cc1Cc1cc(Cl)ccc1O,-15% (inactive) and -0.451% (inactive),inactive
CCOc1ccccc1C(N)=O,2.38% (inactive),inactive
COc1ccc(C(=O)c2ccccc2)c(O)c1,7.56% (inactive) and 2.38% (inactive),
CCCCCCCCOc1ccc(C(=O)c2ccccc2)c(O)c1,-1.61% (inactive),inactive
CC(C)(C)CC(C)(C)c1ccc(O)c(-n2nc3ccccc3n2)c1,0.874% (inactive),
CCCCC(CC)COC(=O)c1ccc(N(C)C)cc1 (stereo not drawn),5.66% (inactive) and 6.49% (inactive),
CC1(C)OC[C@@H]2O[C@@]3(C(=O)O)OC(C)(C)O[C@H]3[C@@H]2O1,0.338% (inactive),inactive
CCCCCCCC/C=C\CCCCCCCCN,3.35% (inactive),inactive
CC1(COc2ccc(CC3SC(=O)NC3=O)cc2)CCCCC1 (stereo not drawn),13.5% (inactive),
NCCNc1cccc2ccccc12,-3.2% (inactive) and 4.24% (inactive),
C/C=C/c1ccc(O)c(OC)c1,1.38% (inactive) and 1.79% (inactive),inactive
CCCCCCCCCCCCCCCC(=O)O,-0.866% (inactive),inactive
COc1cc([C@H]2Oc3cc([C@H]4Oc5cc(O)cc(O)c5C(=O)[C@@H]4O)ccc3O[C@@H]2CO)ccc1O,,inactive
OC[C@H]1O[C@@H]2O[C@H]3[C@H](O)[C@@H](O)[C@@H](O[C@H]4[C@H](O)[C@@H](O)[C@@H](O[C@H]5[C@H](O)[C@@H](O)[C@@H](O[C@H]6[C@H](O)[C@@H](O)[C@@H](O[C@H]7[C@H](O)[C@@H](O)[C@@H](O[C@H]8[C@H](O)[C@@H](O)[C@@H](O[C@H]1[C@H](O)[C@H]2O)O[C@@H]8CO)O[C@@H]7CO)O[C@@H]6CO)O[C@@H]5CO)O[C@@H]4CO)O[C@@H]3CO,-1.43% (inactive),inactive
CN(C)C(=O)Nc1ccc(Cl)c(Cl)c1,5.92% (inactive),inactive
CCCCCCCCCCCCCC(=O)OC(C)C,2.24% (inactive),inactive
